BioA inh: BioA (M. tuberculosis) enzyme inhibition. 360,000 compounds, 0.096% hits. purified M. tuberculosis BioA enzyme, plate reader. inhibition, % at 9.99 µM; in the data active = inhibition above about 40%
TcdB GH inh: inhibitors of Clostridioides difficile toxin B glycohydrolase; P18177; TcdB glycohydrolase enzymatic assay, plate reader; inhibition, % at 9.99 µM; 350,000 compounds, 0.24% hits; AID 652162; in the data active = inhibition above about 10%
Target sequence (P18177 whole entry, looked up): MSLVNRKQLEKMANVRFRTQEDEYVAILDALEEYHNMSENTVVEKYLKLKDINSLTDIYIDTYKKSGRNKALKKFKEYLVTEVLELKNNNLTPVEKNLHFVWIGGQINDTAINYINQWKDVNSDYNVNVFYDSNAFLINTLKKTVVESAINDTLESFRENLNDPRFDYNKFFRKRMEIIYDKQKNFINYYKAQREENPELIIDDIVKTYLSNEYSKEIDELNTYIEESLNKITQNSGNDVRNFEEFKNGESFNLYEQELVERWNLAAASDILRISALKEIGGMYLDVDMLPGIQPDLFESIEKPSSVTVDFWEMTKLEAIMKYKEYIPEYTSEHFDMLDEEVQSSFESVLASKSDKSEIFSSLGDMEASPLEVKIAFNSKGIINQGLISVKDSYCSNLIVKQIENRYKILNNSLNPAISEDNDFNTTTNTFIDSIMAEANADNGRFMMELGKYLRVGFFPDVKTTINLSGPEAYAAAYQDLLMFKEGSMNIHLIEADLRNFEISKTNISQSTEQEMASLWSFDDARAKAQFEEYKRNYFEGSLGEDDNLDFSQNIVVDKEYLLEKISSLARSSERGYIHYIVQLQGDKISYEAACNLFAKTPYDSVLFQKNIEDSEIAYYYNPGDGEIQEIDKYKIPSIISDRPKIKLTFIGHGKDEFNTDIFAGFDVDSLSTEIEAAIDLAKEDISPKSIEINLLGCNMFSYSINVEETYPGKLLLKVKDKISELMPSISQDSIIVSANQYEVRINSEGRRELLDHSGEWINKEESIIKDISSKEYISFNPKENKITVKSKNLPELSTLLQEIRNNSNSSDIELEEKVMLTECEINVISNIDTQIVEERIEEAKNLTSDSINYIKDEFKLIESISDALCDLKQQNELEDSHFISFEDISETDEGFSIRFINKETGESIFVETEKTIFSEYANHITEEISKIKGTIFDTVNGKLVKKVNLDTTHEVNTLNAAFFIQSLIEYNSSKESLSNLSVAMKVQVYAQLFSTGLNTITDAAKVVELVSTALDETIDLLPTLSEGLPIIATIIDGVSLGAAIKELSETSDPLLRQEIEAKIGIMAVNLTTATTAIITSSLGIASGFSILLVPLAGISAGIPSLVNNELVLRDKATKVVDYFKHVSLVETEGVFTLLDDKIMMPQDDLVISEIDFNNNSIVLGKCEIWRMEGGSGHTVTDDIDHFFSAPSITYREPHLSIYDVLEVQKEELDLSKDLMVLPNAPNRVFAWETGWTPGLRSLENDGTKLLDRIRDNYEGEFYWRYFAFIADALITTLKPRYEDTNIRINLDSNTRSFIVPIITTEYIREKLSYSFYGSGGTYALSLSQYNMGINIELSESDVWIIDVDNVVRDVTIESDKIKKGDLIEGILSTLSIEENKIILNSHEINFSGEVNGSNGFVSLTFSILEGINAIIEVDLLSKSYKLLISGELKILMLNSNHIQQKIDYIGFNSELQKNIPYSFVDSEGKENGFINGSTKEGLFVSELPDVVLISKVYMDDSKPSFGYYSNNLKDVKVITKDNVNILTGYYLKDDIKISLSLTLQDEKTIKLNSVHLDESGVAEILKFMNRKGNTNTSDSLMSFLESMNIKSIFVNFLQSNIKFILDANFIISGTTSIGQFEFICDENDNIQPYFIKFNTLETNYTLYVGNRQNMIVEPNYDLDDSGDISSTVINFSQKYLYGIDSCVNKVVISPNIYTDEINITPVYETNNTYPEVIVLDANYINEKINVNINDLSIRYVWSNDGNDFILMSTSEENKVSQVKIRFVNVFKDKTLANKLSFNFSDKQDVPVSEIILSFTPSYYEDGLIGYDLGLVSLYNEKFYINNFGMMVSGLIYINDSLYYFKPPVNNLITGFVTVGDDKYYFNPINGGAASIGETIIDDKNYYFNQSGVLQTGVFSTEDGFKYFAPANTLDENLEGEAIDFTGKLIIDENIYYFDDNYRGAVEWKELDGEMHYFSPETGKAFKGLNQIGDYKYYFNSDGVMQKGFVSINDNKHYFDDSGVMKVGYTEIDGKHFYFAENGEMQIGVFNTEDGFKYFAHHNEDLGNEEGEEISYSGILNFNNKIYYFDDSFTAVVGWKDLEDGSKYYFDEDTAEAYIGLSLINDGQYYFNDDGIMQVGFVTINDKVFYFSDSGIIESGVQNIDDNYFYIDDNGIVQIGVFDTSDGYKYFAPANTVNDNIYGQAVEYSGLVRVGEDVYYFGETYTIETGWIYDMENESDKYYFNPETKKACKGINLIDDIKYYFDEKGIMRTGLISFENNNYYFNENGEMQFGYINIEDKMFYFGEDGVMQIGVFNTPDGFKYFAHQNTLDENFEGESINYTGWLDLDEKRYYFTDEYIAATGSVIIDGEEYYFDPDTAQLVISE
FadD28 binding: M. tuberculosis FadD28 bisubstrate binding inhibition; FadD28 bisubstrate probe binding, fluorescence polarization; inhibition, % at 12.5 µM; 360,000 compounds, 0.22% hits; in the data active = inhibition above about 8.5%, passing the limit was not always enough
BH1578 lux ind: inducers of Vibrio cholerae quorum light production without autoinducers | activation, % at 18.7 µM | 350,000 compounds, 0.16% hits | V. cholerae BH1578 lux reporter, luminescence, 6 h | AID 588436; in the data active = activation mostly above about 9.7%, no sharp cut-off
A number is an active result; n = inactive; x = no result shown; ! = a repeat was not active. Compounds with a hit are over-represented: about 0.54% of the library has one in this group of screens.

SMILES | BioA inh | TcdB GH inh | FadD28 binding | BH1578 lux ind
COc1ccccc1-c1cn[nH]c1-c1ccc(O)cc1O | n | 14 | n | n
O=S(=O)(Nc1nc(-c2sccc2Cl)cs1)c1cc(Cl)ccc1Cl | n | x | 24 | n
O=C(C[C@@H]1CC[C@@H]2[C@H](COC[C@H](O)CN2CC2CCCCC2)O1)NCc1ccc(Cl)cc1 | n | n | x | x
CCOc1cc(/C=N/Nc2ccc(S(=O)(=O)Nc3ccccc3C(=O)O)cc2[N+](=O)[O-])cc(Cl)c1O | n | n | 25 | n
Oc1ccc(Nc2nc(Cl)nc(NCc3ccco3)n2)cc1 | x | 13 | n | n
CCCN1C[C@H](C)[C@@H](OC)CN(C)C(=O)c2ccc(NC(=O)C3CC3)cc2OC[C@@H]1C | n | n | x | x
O=C(Nc1ccc2c(c1)OCO2)c1cc2nc(C3CC3)cc(C(F)(F)F)n2n1 | n | n | n | n
Cc1ccc(/C=C(\NC(=O)c2ccccc2)C(=O)NC(Cc2ccccc2)C(=O)O)cc1 (configuration not stated) | n | x | n | n
COC(=O)c1sc2nc(SCc3ccccc3C)n(N)c(=O)c2c1C | x | 16 | n | n
CN(C)c1ccc2c(c1)[C@H]1C[C@@H](CC(=O)NCC3CC3)O[C@@H](CO)[C@H]1O2 | n | n | x | x
CCOc1ccc(NS(=O)(=O)c2ccc(Cl)c(N=Nc3c(O)[nH]c(=S)[nH]c3=O)c2)cc1Br | n | n | 15 | n
Cc1ccc(-c2csc(NS(=O)(=O)c3cccc(F)c3)n2)o1 | n | n | 16 | n
C=CCOC(=O)c1cc(-c2ccc(/C=C3\C(=O)NC(=O)C(C#N)=C3C)o2)ccc1Cl | n | x | 20.3 | n
C[C@@H]1CN([C@@H](C)CO)C(=O)CCCn2cc(nn2)CO[C@@H]1CN(C)C(=O)Nc1cccc(Oc2ccccn2)c1 | n | n | x | x
CCNC(=S)N(Cc1ccc2c(c1)OCO2)C1CC(=O)N(c2ccc(OC)cc2)C1=O (configuration not stated) | n | x | n | 50
C[C@@H]1CN([C@@H](C)CO)C(=O)c2cc(-c3cccc(F)c3)cnc2O[C@@H]1CN(C)Cc1cccc(F)c1 | n | x | x | x
C=C(C)COc1ccc(-c2nc(N)ncc2-c2ccc(OC)cc2)c(O)c1 | n | x | x | n
CC12CCC3C(=CCc4cc(O)ccc43)C1CC(=NO)C2O (configuration not stated) | x | 13 | n | x
CC(C)C(=O)Nc1ccc2c(c1)C(=O)N(C)[C@@H]1CC[C@@H](CC(=O)NCC3CC3)O[C@H]1CO2 | n | n | x | x
CCOc1ccc(S(=O)(=O)NCCC(=O)NCc2ccccn2)cc1 | x | 11 | n | n
Cc1cccc(NC(=O)C2CCCN(c3cnccn3)C2)c1 (configuration not stated) | n | n | n | n
Nc1nonc1C(=O)N/N=C/c1ccc(-c2ccc(Cl)c(C(=O)O)c2)o1 | x | n | n | n
COc1ccc(/C=N/NC(=O)CSc2nnc(CCCc3ccc(OC)c(C)c3)o2)cc1 | n | x | n | 33
CN(C)/C=C/C(=O)c1ccc([N+](=O)[O-])c(CS(=O)(=O)c2ccc(Cl)cc2)c1 | n | n | 18 | n
COc1cc2nncc(SC)c2cc1OC | n | 10.9 | n | n
SMILES | BioA inh | TcdB GH inh | FadD28 binding | BH1578 lux ind
COc1cc(/C=C2\SC(=S)N(NC(=O)c3ccc(O)c(OC)c3)C2=O)ccc1O | n | n | 16 | n
O=C1CCC[C@@H]2c3[nH]c4ccccc4c3CCN12 | n | n | x | x
CO[C@@H]1CN(C)C(=O)c2ccc(NC(=O)NC(C)C)cc2OC[C@@H](C)N(C(=O)NC(C)C)C[C@@H]1C | n | n | x | x
O=C(Cc1ccc(Cl)cc1)NC1CCCCCC1 | n | n | n | n
O=C(COc1ccc(Br)cc1)Nc1ccc(-c2nnc(-c3ccco3)o2)cc1 | n | x | n | n
COC(=O)c1ccccc1-c1c2ccc(=N)cc-2oc2cc(N)ccc12 | n | n | 129 | n
C[C@@H]1CN([C@H](C)CO)C(=O)c2cc(C#Cc3ccccc3)cnc2O[C@H]1CN(C)C(=O)C1CC1 | n | n | x | x
C=C[C@@H](C)[C@@H](OC(=O)Nc1ccc(OC)cc1)c1ccc(OCCO)cc1 | n | n | x | x
COc1ccccc1NC(=S)NC1CCCC1 | x | n | n | n
CC(C)CSC1=NSC2=NC(=O)/C(=C\c3coc4ccccc4c3=O)C(=N)N12 | x | x | 14 | n
C[C@H](CO)N1C[C@H](C)[C@H](CN(C)S(=O)(=O)c2ccc(F)cc2)Oc2ccc(NC(=O)CCN3CCOCC3)cc2C1=O | n | n | x | x
COc1ccc2c3c(n(C)c2c1)[C@H](CO)N(C(=O)C1CC1)CC31CCN(C(=O)Nc2cccc(F)c2)CC1 | x | n | x | x
CCCCCCCCCCCCCCCCn1cc[n+](C)c1 | x | n | 49 | n
O=C(O)C1C(=O)NCC1c1ccccc1 (configuration not stated) | x | 23.7 | n | n
CCC(=O)N1CC[C@@H]2[C@H]1c1cc(-c3ccccc3)ccc1N(C)[C@@H]2CO | n | n | x | x
Cc1cc(O)c2c(c1)C(=O)c1cc(O)cc(O)c1C2=O | n | n | n | n
COC(=O)c1sc(NC(=S)NNC(=O)c2c(Br)c(C)nn2C)c(C(=O)OC)c1C | n | n | 20 | n
Cc1ccc(NC(=O)CN2C(=O)S/C(=C/c3ccc(O)c([N+](=O)[O-])c3)C2=O)cc1C | x | n | 31 | n
COc1cc(C(=O)Nc2ccc(OCC(=O)N3CCOCC3)cc2C)cc(OC)c1OC | n | n | n | n
CC(C)=C(NC(=O)c1ccccc1)C(=O)NC(Cc1ccccc1)C(=O)O (configuration not stated) | n | n | n | 15.4
O=[N+]([O-])c1cccc(CN2CCN(c3cccc4[nH]ccc34)CC2)c1 | n | n | n | n
NNC(=O)CNC(=O)Nc1n[nH]c(=S)s1 | x | 10 | n | x
O=C(O)c1ccc(N/N=C/c2ccc(-c3ccccc3)cc2)cc1 | x | n | 18.5 | n
CCc1sc(N(C(=O)Cc2ccccc2)c2ccccc2F)nc1-c1ccc(C)cc1 | x | n | n | n
COc1cc(/C=C(\C#N)C(=O)c2ccc(O)c(O)c2)cc(I)c1O | n | n | 12 | n
SMILES | BioA inh | TcdB GH inh | FadD28 binding | BH1578 lux ind
COc1cc(C=NNc2ccc(S(=O)(=O)Nc3ccccc3C(=O)O)cc2[N+](=O)[O-])ccc1O | n | n | 50 | n
CCc1cccc(NC(=O)Cn2c(=O)oc3cc(S(=O)(=O)N4CCOCC4)ccc32)c1 | n | n | 41 | x
COc1cc(/C=C2/C(=O)NN(c3cccc(Cl)c3)C2=O)cc(OC)c1O | n | n | 11 | n
COc1ccc(-c2cnc3c(c2)C(=O)N([C@@H](C)CO)C[C@H](C)[C@@H](CN(C)Cc2ccc(C(=O)O)cc2)O3)cc1 | n | n | x | x
COc1cc(OC)cc(C(=O)NNC(=O)CN2C(=O)NC(C)(c3ccc(C)cc3)C2=O)c1 (configuration not stated) | n | 14.1 | n | n
CCOc1cc(/C=C2/NC(=O)N(CC(=O)Nc3cccc(C)c3)C2=O)ccc1OC | n | n | n | x
O=C(Cn1c(=O)oc2cc(S(=O)(=O)N3CCCC3)ccc21)Nc1cccc(C(F)(F)F)c1 | n | x | 11 | n
